Bioassay records from PubChem BioAssay.
In the library only some 2.9% were active in any assay of this set; here they are far more common.
Glyco luc inh = N-linked glycosylation inhibition. D54 ERlucT glycosylation luciferase reporter, 24 h; percent of 100 nM tunicamycin response. reporter increase, % at 12.5 µM. actives 0.23% (n = 360,000). AID 588692;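 active = mean luciferase reporter signal, scaled so untreated is 0 and the glycosylation-blocking control 100, at or above a set limit in every replicate; inconclusive = mean reaches the limit but not every replicate does; inactive = mean below the limit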;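 also: luciferase carries N-glycosylation sites so blocking glycosylation raises the light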
Vif inh = blocks HIV Vif function. HEK293T cells, Vif self-association by quenched fluorescence, imaging, 24 h. actives 0.35% (n = 340,000). AID 602346. inhibition, % at 7.49 µM; in the data active = inhibition above about 50%, passing the limit was not always enough; inconclusive = no clear call, values can overlap the other calls; inactive = below about 31%
Wnt bcat act = Wnt/beta-catenin pathway activation | actives 1.2% (n = 300,000) | activation, % at 9.35 µM | Wnt/beta-catenin reporter cell assay, activator, plate reader; in the data active = activation above about 30%, passing the limit was not always enough; inconclusive = no clear call, values can overlap the other calls
MITF TRPM1 HTS = activators of MITF-driven TRPM1 promoter activity in SK-MEL-5 cells. SK-MEL-5 TRPM1-promoter luciferase, 24 h; % of positive control, neutral wells = 0. activation, % at 12.5 µM. actives 0.75% (n = 300,000);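 active = mean activation of at least 80% with every replicate also reaching 80%; inconclusive = mean reaches 80% but some replicate falls short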
PvdQ acylase = blocks Pseudomonas aeruginosa PvdQ acylase activity | purified PvdQ acylase, fluorescence plate reader | AID 488965 | actives 0.063% (n = 340,000) | inhibition, % at 10 µM; in the data active = inhibition above about 30%, passing the limit was not always enough; inconclusive = no clear call, values can overlap the other calls
esBAF inh = SWI/SNF esBAF complex inhibition; AID 602393; mouse ES cells, Bmi1-luciferase knock-in reporter, 24 h; 100% = twice the neutral-well signal; reporter increase, % at 12.5 µM; actives 2% (n = 350,000); in the data active = activation above about 40%; inconclusive = no clear call, values can overlap the other calls;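 also: a rise in the Bmi1 reporter signal indicates esBAF inhibition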
Numbers stand for hits; 0 = inactive; ? = inconclusive; - = no result shown.

SMILES | Glyco luc inh | Vif inh | Wnt bcat act | MITF TRPM1 HTS | PvdQ acylase | esBAF inh
CC(=O)Nc1ccc(C(=O)CSc2nnnn2C)cc1 | 0 | 0 | 0 | 0 | 0 | 0
COC(=O)Cn1c(=NC(=O)c2ccc(OC)c(OC)c2)sc2cc(OC)ccc21 | 0 | 0 | 0 | 0 | 0 | -
O=C(O)c1ccc(N/N=C/C2=Cc3ccccc3OC2)cc1 | 0 | 0 | 41 | 138 | 0 | 81
Cc1ccc(-c2cc(C(=O)NC3CCCCC3)no2)cc1 | 0 | 0 | 0 | 114 | 0 | 0
CCCC(=O)Nc1ccc2c(c1)Cc1ccccc1-2 | 0 | 0 | 0 | 0 | 0 | 58
O=C(Nc1ccc2nc3ccccc3nc2c1)c1ccc(Br)cc1 | 0 | 0 | - | 0 | 0 | 0
Cn1c(=O)n(C)c2cc(S(=O)(=O)Nc3ccccc3)ccc21 | 0 | 0 | 0 | 0 | 0 | -
CC(=O)Nc1cc2c(cc1Br)-c1ccccc1C2 | 0 | 0 | 0 | 0 | 0 | 56
O=C(O)C(=O)Nc1ncn[nH]1 | 0 | 0 | 0 | - | - | 0
COc1ccccc1NC(=O)N[C@H]1CC[C@@H](CCn2cc(-c3ccccc3OC)nn2)O[C@@H]1CO | - | - | - | - | - | 0
CCCC(=O)c1ccc(N2CCCC2)c(F)c1 | 0 | 0 | 49 | 0 | 0 | ?
Cc1nnc(-c2ccccc2)o1 | 0 | 0 | 0 | 0 | 0 | 0
Cc1c(C(=O)Nc2ccccc2F)cnn1-c1ccccc1 | 0 | 0 | 0 | 88 | 0 | 0
CSc1ccccc1OCc1cc(C(=O)N2CCN(c3ccccc3)CC2C)no1 (stereo unspecified) | 0 | 0 | 0 | 0 | 0 | 54
CCC(=O)Nc1ccc(-c2nnc(SCc3ccc(C(=O)Nc4nccs4)cc3)n2CC)cc1 | 0 | 67.3 | - | 0 | 0 | 0
Cc1ccccc1-c1nc(-c2ccc(NC(=O)c3ccc(Br)o3)cc2)no1 | 0 | 0 | - | 0 | 0 | 49
CCC(=O)N(CCC1(C(C)C)CCOC(C)(C)C1)Cc1ccco1 (stereo unspecified) | 0 | 109 | - | - | 0 | 0
Cc1ccccc1OCC1Cc2c(nc(N)c(C#N)c2N)O1 (stereo unspecified) | 0 | 0 | 0 | 0 | 0 | 49.0
O=C(Cn1cccc1C(=O)c1ccccc1)NCc1ccccc1Cl | 0 | 0 | 0 | 0 | 0 | 56
COc1cc(OC)cc(C(=O)O/N=C(\N)c2ccccn2)c1 | 0 | 0 | 52 | - | - | -
O=C(NC1CCCCC1)c1cc(-c2ccccc2O)on1 | 0 | 0 | 0 | 124 | 0 | 83
CCCCn1cnc2c(SCc3ccccc3)nc(N)nc21 | 0 | 0 | 0 | 0 | 0 | 50
O=C(CCCCCCC(=O)Nc1ccccc1)NO | 858 | 152 | 245 | 0 | 0 | 0
N#Cc1c(/N=C/c2cc(Br)cs2)sc2c1CCC2 | 0 | 0 | - | 0 | 0 | 78
CCc1ccc(C(=O)CCC2CCCCC2=O)cc1 (stereo unspecified) | 0 | 0 | - | 88.5 | 0 | 0
SMILES | Glyco luc inh | Vif inh | Wnt bcat act | MITF TRPM1 HTS | PvdQ acylase | esBAF inh
Cc1ccc(-c2cc(C(=O)NC3=NCCS3)c3ccccc3n2)cc1C | 0 | 0 | 40 | 0 | 0 | -
CC1(C)CSC(=NCCc2ccccc2)N1 | 0 | 0 | 0 | 0 | 0 | 45
CC(C)NC[C@H]1[C@H](c2ccc(C3=CCCCC3)cc2)[C@@H](CO)N1C(=O)NC(C)C | - | - | - | - | - | 0
COc1ccc(OCc2cc(C(=O)N(C)Cc3nccn3C)no2)c2ccccc12 | 0 | 0 | 0 | 0 | 0 | 0
Cc1c(O)ccc(C(=O)COc2ccc(F)cc2)c1O | 0 | 0 | - | ? | 0 | 80
CN(C)CC(=O)Nc1ccc2c(c1)[C@@H]1C[C@@H](CC(=O)N3CCc4ccccc4C3)O[C@H](CO)[C@@H]1O2 | - | - | - | - | - | 0
CCc1cc2c(=O)c(-c3cscn3)coc2cc1O | 0 | 0 | 0 | 0 | 0 | 90
Cc1nc2c(ccc3nc(NC(=O)C4CC4)sc32)s1 | 0 | 0 | 0 | 0 | 0 | 68
CCOC(=O)c1cnc(SCC(=O)c2ccc(Cl)cc2)nc1N | 0 | 0 | 0 | - | 0 | 0
O=C(Nc1ccc(Cl)cc1)N1CCc2ccccc2C1 | 0 | 0 | 0 | 0 | 0 | 48
COc1ccc(CN(C)C[C@H]2Oc3ccc(NC(=O)Nc4ccc(F)cc4)cc3CC(=O)N([C@@H](C)CO)C[C@@H]2C)cc1 | - | - | - | - | - | 0
COc1cccc(CNC(=O)C[C@@H]2CC[C@@H](NC(=O)C3CCOCC3)[C@@H](CO)O2)c1 | - | - | - | - | - | 0
COCC(=O)Nc1ccc2c(c1)[C@H]1C[C@@H](CC(=O)NCc3ccncc3)O[C@H](CO)[C@H]1O2 | - | - | - | - | - | 0
N#C[C@@H]1[C@@H](c2ccc(C#Cc3cccnc3)cc2)[C@@H](CO)N1C(=O)NC1CCCCC1 | - | - | - | - | - | 0
O=C(c1cccnc1)N1C[C@H]2[C@@H](c3ccccc31)[C@H](CO)N2C(=O)Nc1ccc(F)cc1 | - | - | - | - | - | 0
CC(=O)Nc1nc(-c2ccc3c(c2)OCO3)cs1 | 0 | 0 | 52.7 | 0 | 0 | 0
C[C@@H]1CN([C@H](C)CO)C(=O)c2cc(NC(=O)Cc3ccccc3)ccc2O[C@@H](C)CCCCO[C@@H]1CN(C)C(=O)C1CCCCC1 | - | - | - | - | - | 0
N/C(=N\OC(=O)c1cccs1)c1ccc(Cl)cc1 | 0 | - | 56.5 | - | - | 0
N/C(CC(=O)Nc1ccc(F)c(Cl)c1)=N\OC(=O)c1cccs1 | 0 | 0 | 0 | - | 0 | -
O=C(/C=C/c1ccccc1)Nc1ccc(N2CCCCC2)cc1 | 0 | 0 | 0 | 0 | 0 | 62
O=C(CCn1c(=S)oc2ccccc21)Nc1ccc(F)cc1 | 0 | 0 | 0 | 0 | 0 | -
CCCN1C[C@H](C)[C@H](OC)CN(C)C(=O)c2cc(NC(=O)CC)ccc2OC[C@H]1C | - | - | - | - | - | 0
COc1ccccc1C(=O)Nc1ccc2c(c1)OCO2 | 0 | 0 | - | 0 | 0 | 0
Cn1cncc1C#Cc1ccc2c(=O)c3ccccc3oc2c1 | 0 | 0 | 44.4 | 0 | 0 | ?
Clc1ccccc1-c1nnc(-c2ccccc2Cl)o1 | 0 | 0 | 0 | ? | 0 | 71
SMILES | Glyco luc inh | Vif inh | Wnt bcat act | MITF TRPM1 HTS | PvdQ acylase | esBAF inh
COCC(=O)Nc1ccc2c(c1)[C@@H]1C[C@H](CC(=O)N3CCCCC3)O[C@@H](CO)[C@@H]1O2 | - | - | - | - | - | 0
O=C(COc1ccccc1O)Nc1ccccc1Cl | 0 | 0 | - | 0 | 0 | 52
Clc1ccc2nc(-c3ccccc3)c(CN3CCOCC3)n2c1 | 0 | 0 | - | 0 | 0 | -
Cc1cc(C(=O)CN2C(=O)c3ccccc3C2=O)c(C)n1Cc1cccs1 | 0 | 0 | 0 | 0 | 0 | 0
CCCC(=O)Nc1ccc2c(c1)C(=O)N(C)[C@H]1CC[C@H](CC(=O)NCc3ccccc3Cl)O[C@H]1CO2 | - | - | - | - | - | 0
S=C(c1ccc(-c2ccc(Cl)cc2Cl)o1)N1CCCC1 | 0 | 0 | 33.0 | - | - | -
